Reference: the supplement of paper PMC10498489
In all, about 2,300 compounds went through this assay and about 330 (14%) showed activity. Only a sample is shown. Unmarked numbers belong to inactive results.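 The calls were made as follows: active = median modified Z-score above 1.96; inactive = 1.96 or below.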

system: HepG2 Srxn1-GFP reporter cells (+30 nM CDDO-Me); assay: Srxn1-GFP intensity median modified Z-score relative to plate median; higher = stronger NRF2 / oxidative stress reporter activation, active = hit call of the paper; settings: 10 µM; exposure time: 24h
Summary of the method: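 In 96-well plates holding 20,000 HepG2 Srxn1-GFP BAC reporter cells per well, compound at 10 μM and an NRF2 activator at 30 nM were added together for 24 h, with DMSO at ≤0.1%, across three replicate plates. After fixation in formaldehyde and Hoechst staining, confocal images were analysed cell by cell for cytoplasmic GFP, and images containing under 100 cells were excluded. Values are replicate medians of the per-plate modified Z-score of GFP intensity, scaled by 1.4826 × median absolute deviation.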

Structure (SMILES) | Srxn1-GFP intensity median modified Z-score
C#CC(C)(O)CC (stereo unspecified) [euspeclibcmpd1276] | 1.99 (active)
CCC(C)(C)O [euspeclibcmpd964] | -0.585
CC1C(=O)O[C@@H]2CCN3CC=C(COC(=O)[C@](C)(O)[C@]1(C)O)[C@H]23 (stereo partly specified) [euspeclibcmpd1632] | -0.339
N=c1[nH]c(=N)[nH]c(=NC2CC2)[nH]1 [euspeclibcmpd1229] | -0.282
CNC(=O)Oc1ccccc1OC(C)C [euspeclibcmpd1026] | -0.0719
c1ccc2c(c1)oc1ccccc12 | 0.352
c1ccc2c(c1)sc1ccccc12 [euspeclibcmpd88] | 3.54 (active)
C#CC1(O)CCC2C3CC=C4CC(=O)CCC4(C)C3CCC21C (stereo unspecified) [euspeclibcmpd545] | -0.576
CN1C2C[C@H](OC(=O)C(CO)c3ccccc3)C[C@@H]1[C@@H](O)C2 (stereo partly specified) [euspeclibcmpd1244] | -0.443
CC(C)CC(N(C)C)C1(c2ccc(Cl)cc2)CCC1 (stereo unspecified) [euspeclibcmpd2026] | -0.299
O=c1cccc2n1C[C@H]1CNCC2C1 [euspeclibcmpd1159] | 0.6
C[N+]1(C)C2CC(OC(=O)C(CO)c3ccccc3)CC1C1OC12 (stereo unspecified) [euspeclibcmpd193] | -0.176
O=C(O)C1CCN1 (stereo unspecified) | 1.24
C[N+](C)(C)CCCCCCCCCC[N+](C)(C)C [euspeclibcmpd902] | 4.92 (active)
NCC1(CC(=O)O)CCCCC1 [euspeclibcmpd872] | -0.0794
CN(C(=O)Oc1cccc2cccnc12)c1ccccc1 | 5.69 (active)
COc1cc(OC)c2c(c1)O[C@H](c1ccc(OC)c(OC)c1)[C@@H](O)C2 [euspeclibcmpd1381] | -0.52
COc1cc2c(cc1-c1cc3cc4ccoc4cc3oc1=O)OCO2 [euspeclibcmpd1721] | 0.147
C[C@]12CCC3C(CC[C@H]4CC(=O)CC[C@]34C)C1CCC2=O (stereo partly specified) [euspeclibcmpd1450] | -0.253
N#CC(O[C@@H]1O[C@H](CO[C@@H]2O[C@H](CO)[C@@H](O)[C@H](O)[C@H]2O)[C@@H](O)[C@H](O)[C@H]1O)c1ccccc1 (stereo partly specified) [euspeclibcmpd1342] | -0.305
O=C(N/N=C/c1ccc([N+](=O)[O-])o1)c1cc([N+](=O)[O-])cc([N+](=O)[O-])c1O [euspeclibcmpd462] | 3.58 (active)
Cc1nccc2c1[nH]c1ccccc12 [euspeclibcmpd1462] | -0.275
COc1ccc2c(c1)[nH]c1c(C)nccc12 [euspeclibcmpd1501] | 1.98 (active)
CNc1ccc(C(=O)CC(O)CCC(C)C2OC(=O)CC(O)CC(=O)CC(O)CC(O)CC(O)CC(O)CC3(O)CC(O)C(C(=O)OC)C(CC(OC4OC(C)C(O)C(N)C4O)C=CC=CC=CC=CC=CC=CC=CC2C)O3)cc1 (stereo unspecified) [euspeclibcmpd1836] | 0.559
NC1C[C@H]1c1ccccc1 (stereo partly specified) [euspeclibcmpd300] | 1.01
CCOC(=O)CC(SP(=S)(OC)OC)C(=O)OCC (stereo unspecified) [euspeclibcmpd992] | 0.167

Structure (SMILES) | Srxn1-GFP intensity median modified Z-score
OC[C@@H]1CCCN2CCCC[C@H]12 [euspeclibcmpd1729] | -0.476
CCN1C[C@@]2(COC)C3[C@@H](OC)[C@H]4[C@@H]1[C@]3(C(OC)C[C@H]2O)C1C[C@@]2(O)[C@H](OC(=O)c3ccccc3)C1[C@]4(OC(C)=O)[C@@H](O)[C@@H]2OC (stereo partly specified) [euspeclibcmpd686] | 0.0544
COP(=O)(OC)OC=C(Cl)Cl [euspeclibcmpd1300] | 1.08
CN(C)C(=S)SSC(=S)N(C)C [euspeclibcmpd571] | 1.95
N#CC(=Cc1cccc(O)c1)C(=O)O [euspeclibcmpd2014] | 0.195
Oc1ccc(Cl)cc1 [euspeclibcmpd227] | -0.0545
CC(Oc1ccc(Cl)cc1Cl)C(=O)O (stereo unspecified) [euspeclibcmpd2066] | 0.00229
Oc1cc(Cl)ccc1Oc1ccc(Cl)cc1Cl [euspeclibcmpd800] | 3.85 (active)
CCOc1cc(C=O)ccc1O [euspeclibcmpd2137] | 0.0734
CNc1ccccc1C(=O)O [euspeclibcmpd1568] | -0.451
CCC(C)C(=O)O[C@@H]1C[C@@]2(C)[C@H](c3ccoc3)OC(=O)CC23OC2(C)O[C@]14[C@]1(C)[C@@H](CC(=O)OC)C5(C)CC1(O)[C@](O)(C5OC(=O)C1(C)OC1C)[C@@H](OC(C)=O)[C@]34O2 (stereo partly specified) [euspeclibcmpd1590] | 1.25
N=C(N)NOCCC(N)C(=O)O (stereo unspecified) [euspeclibcmpd2161] | -0.447
C#C[C@]1(O)CC[C@H]2[C@@H]3CC=C4CC(=O)CCC4C3CC[C@@]21CC (stereo partly specified) [euspeclibcmpd2176] | 0.145
NCCCc1c[nH]c2ccccc12 | 1.08
CC1=C2C3OC(=O)C(C)[C@@H]3CC[C@@]2(C)C=CC1=O (stereo partly specified) [euspeclibcmpd1347] | 0.307
CC=C(C)C(=O)O[C@H]1C[C@@H](OC(C)=O)[C@@]2(C(=O)OC)CO[C@@H]3C2[C@]12CO[C@](O)(C(=O)OC)[C@H]2[C@](C)([C@]12O[C@@]1(C)[C@H]1C[C@@H]2OC2OC=C[C@@]21O)[C@@H]3O (stereo partly specified) [euspeclibcmpd1486] | 2.24 (active)
C#C[C@]1(O)CCC2C3CC=C4CC(=O)CCC4C3CC[C@@]21CC (stereo partly specified) [euspeclibcmpd2251] | -0.375
O=c1n(Cl)c(=O)n(Cl)c(=O)n1Cl [euspeclibcmpd935] | -0.815
c1ccc(/N=N\c2ccccc2)cc1 [euspeclibcmpd1762] | 0.733
C[C@]12CCC3c4ccc(OC(=O)N(CCCl)CCCl)cc4CCC3C1CC[C@@H]2O (stereo partly specified) [euspeclibcmpd984] | 2.13 (active)
C[C@]12CCC(=O)CC1=CCC1C2CC[C@@]2(C)C1CC[C@@H]2O (stereo partly specified) [euspeclibcmpd2134] | -0.455
CCN(C)C(=O)Oc1cccc([C@H](C)N(C)C)c1 [euspeclibcmpd2067] | -0.306
COC[C@]12CN(C=O)C3[C@@H]4[C@H](OC)C1[C@]3(C1CC3(O)C(OC)C(O)[C@]4(OC(C)=O)C1C3OC(=O)c1ccccc1)[C@@H](OC)C[C@H]2O (stereo partly specified) [euspeclibcmpd1413] | -0.00565
COc1cc2c3cc1Oc1c(OC)c(OC)cc4c1[C@@H](Cc1cccc(c1)Oc1ccc(c(O)c1)C[C@@H]3N(C)CC2)N(C)CC4 [euspeclibcmpd1812] | 2.31 (active)
COc1cc2c(cc1O)CC1c3c(cc(O)c(OC)c3-2)CCN1C (stereo unspecified) [euspeclibcmpd1326] | -0.347
COc1ccc2c(c1O)-c1c(OC)c(OC)cc3c1[C@H](C2)N(C)CC3 [euspeclibcmpd1537] | -0.343

Structure (SMILES) | Srxn1-GFP intensity median modified Z-score
O=C(NC(O)C(Cl)(Cl)Cl)NC(O)C(Cl)(Cl)Cl (stereo unspecified) [euspeclibcmpd2304] | 0.189
c1ccc2nc(N3CCNCC3)ccc2c1 [euspeclibcmpd578] | -0.285
C[C@@H]1CC(Cl)CCC1C(=O)OC(C)(C)C (stereo partly specified) [euspeclibcmpd1756] | -0.159
CNC(C)(C)Cc1ccccc1 [euspeclibcmpd691] | 0.194
CN1CCc2cc3c(cc2[C@H]1C1OC(=O)c2c1ccc1c2OCO1)OCO3 (stereo partly specified) [euspeclibcmpd1552] | -0.0938
C[N+]1(C)CCc2cc3c(cc2[C@H]1C1OC(=O)c2c1ccc1c2OCO1)OCO3 (stereo partly specified) [euspeclibcmpd1466] | 2.41 (active)
C#CCN(C)C(C)Cc1ccccc1 (stereo unspecified) [euspeclibcmpd993] | -0.386
CCC1(CO)C(=O)NC(=O)NC1=O | 1.07
COc1cc2occc2c2oc(=O)ccc12 [euspeclibcmpd1717] | -0.121
NCCc1ccccc1 [euspeclibcmpd2078] | 0.0184
O=C(O)Cc1ccccc1 [euspeclibcmpd2440] | -0.295
NCC(=O)c1ccccc1 [euspeclibcmpd1673] | 3.04 (active)
C[N+]1([O-])C2CCC1CC(OC(=O)C(CO)c1ccccc1)C2 (stereo unspecified) [euspeclibcmpd2322] | -0.247
C=CCC1(C(C)CCC)C(=O)NC(=S)NC1=O (stereo unspecified) [euspeclibcmpd2148] | -0.0652
O=P1(NCCBr)OCCCN1CCCl (stereo unspecified) | 0.805
CNCC(O)c1ccc(O)cc1 (stereo unspecified) [euspeclibcmpd1199] | 0.983
COC(=O)C1=CO[C@@H](C)C2CN3CC[C@]4(C(=O)Nc5ccccc54)C3C[C@H]12 (stereo partly specified) [euspeclibcmpd2321] | -0.26
CCCN(CCC)CCc1cccc2[nH]c(O)cc12 [euspeclibcmpd2384] | -0.25
CCN(C(C)=O)c1cccc(-c2ccnc3c(C#N)cnn23)c1 [euspeclibcmpd886] | -0.312
CC1(C)C(C=C(Cl)Cl)C1C(=O)OCc1cccc(Oc2ccccc2)c1 (stereo unspecified) [euspeclibcmpd989] | -0.481
CC(N)Cc1ccc(O)cc1 (stereo unspecified) [euspeclibcmpd2033] | -0.0916
O=C1C(=O)c2ccccc2-c2ccccc21 | 0.845
O=C1c2ccccc2C(=O)c2ccccc21 [euspeclibcmpd2403] | -0.277
O=C1C=CC(=O)c2ccccc21 [euspeclibcmpd1754] | 32.6 (active)
